Inconclusive results are not listed. The source made the active and inactive calls. Calls follow the shape of the dose curve; as a rule, active = well fitted cell-killing curve with a large enough effect in the repeat runs; inconclusive = weak or mixed curves, or effect the other way; inactive = flat fitted curve, though single readings scatter.
Assay: qHTS RealTime-Glo MT Cell Viability Assay in HepG2 cells - 0 hour (AID 1224889); also: nearly all actives have a fitted effect of over 50% in size
Conditions: RealTime-Glo luminescence; series mostly up to 76.8 µM; activity change, negative = cytotoxicity: at the top concentration
Description: U.S. Tox21 Program National Center for Advancing Translational Sciences [NCATS] NIH Chemical Genomics Center [NCGC] U.S. Environmental Protection Agency [EPA] National Institutes of Environmental Health Sciences [NIEHS] National Toxicology Program [NTP] U.S. Food and Drug Administration [FDA] Tox21 Assay Overview: Measure of cell viability is critical in the cell-base assay. Analysis of cell viability is necessary for the characterization of cell responses to cytotoxic drugs and environmental stress. A RealTime-Glo MT Cell Viability Assay to monitor cell viability in real time of continues cell culture during 40 hours of compound treatment was used to screen Tox21 10K library compounds in HepG2 cells. The RealTime-Glo MT Cell Viability Assay is a nonlytic, homogeneous, bioluminescent method to measure cell viability in real time using a simple, plate-based method. The assay involves adding NanoLuc luciferase and a cell-permeant prosubstrate to cells in culture. Viable cells reduce the proprietary prosubstrate to generate a substrate for NanoLuc luciferase. This substrate diffuses from cells into the surrounding culture medium, where it is rapidly used by the NanoLuc Enzyme to produce a luminescent signal. The signal correlates with the number of viable cells, making the assay well suited for cytotoxicity studies.
Tox21 Assay Protocol Summary: The mixture of HepG2 cell suspension and reagents were dispensed at 600cells/6 ul/well in 1536-well tissue culture treated black solid bottom plates using a Multidrop dispenser. After the assay plates were incubated at a 37 C/5% CO2 incubator for 5 hours, 23 nL of compounds dissolved in DMSO, positive and negative controls was transferred to the assay plate by a pintool work station. The plates were incubated at 37 C for 40 hours. The luminescence intensity were measured at 0h, 8h, 16h, 24h, 32h and 40h time points using ViewLux plate reader during compound treatment.
% is scaled to controls: 0 for no effect and ±100 for the full control effect.

| SMILES | activity change, negative = cytotoxicity | Potency |
| --- | --- | --- |
| CCN(CC)C(=O)c1cc(S(=O)(=O)Cc2ccccc2)c(N2CCC(c3ccccc3)CC2)cc1N(CC)CCN(C)C | -3.09% [at 35.3 µM] (inactive) | – |
| CC[N+](CC)(CC)CCOC(=O)C(C1CCCC1)C1CCCC1 | 13.9% [at 35.3 µM] (inactive) | – |
| C=C(C)C(=O)OCCCCCCCCCC | 1.11% (inactive) | – |
| c1ccc(C(O[C@@H]2CCCN(CCc3ccc4c(c3)OCO4)C2)c2ccccc2)cc1 | 9.19% (inactive) | – |
| C1CCC(SSC2CCCCC2)CC1 | 3.25% (inactive) | – |
| COc1cc(C)ccc1O | 5.02% (inactive) | – |
| CCN1C(=O)c2ccccc2C1Nc1ccc(OCCN2CCCCC2)cc1 (stereo not given) | -1.64% [at 35.3 µM] (inactive) | – |
| CCCCOC(=O)CO | 3.23% (inactive) | – |
| CC(C)(C)C1CCC(=O)CC1 | -0.0838% (inactive) | – |
| CNc1ccc([N+](=O)[O-])cc1 | 1.67% (inactive) | – |
| Cc1ccc(C(=O)O)cc1 | 2.17% (inactive) | – |
| CN1CCCCC1CCN1c2ccccc2Sc2ccc(S(C)=O)cc21 (stereo not given) | 18.5% [at 35.3 µM] (inactive) | – |
| CCCCCCCC/C=C\CCCCCCCCN | 24.9% [at 35.3 µM] (inactive) | – |
| C=C(C)c1cccc(C(=C)C)c1 | 4.13% (inactive) | – |
| CC1(C)CCC[C@]2(C)[C@H]3CC(=O)O[C@]3(C)CC[C@@H]12 | -13.7% (inactive) | – |
| Cc1c(C)c2c(c(C)c1OC(=O)c1cccnc1)CC[C@@](C)(CCC[C@H](C)CCC[C@H](C)CCCC(C)C)O2 | -2.22% [at 35.3 µM] (inactive) | – |
| COc1ccc2c(c1)c(CC(=O)OC/C=C(\C)CC/C=C(\C)CCC=C(C)C)c(C)n2C(=O)c1ccc(Cl)cc1 | -4.42% [at 35.3 µM] (inactive) | – |
| C=CC(C)(CCC=C(C)C)OC=O (stereo not given) | -4.06% (inactive) | – |
| CCC(COC(=O)CCS)(COC(=O)CCS)COC(=O)CCS | -29.4% (inactive) | – |
| Cc1cccc(C(=O)O)c1O | 3.02% [at 35.3 µM] (inactive) | – |

| SMILES | activity change, negative = cytotoxicity | Potency |
| --- | --- | --- |
| CN1CCN2c3ccccc3Cc3ccccc3C2C1 (stereo not given) | 18.3% [at 35.3 µM] (inactive) | – |
| CC(C)=CCNc1ncnc2c1ncn2[C@@H]1O[C@H](CO)[C@@H](O)[C@H]1O | 7.82% [at 35.3 µM] (inactive) | – |
| CCCCCCCCCCCCCC[N+](C)(C)Cc1ccccc1 | – | inactive |
| CC(C)OC(=O)C(O)(CC(=O)O)CC(=O)O | 3.48% (inactive) | – |
| NC(=O)c1cccc([N+](=O)[O-])c1 | 0.919% (inactive) | – |
| Nc1ccc(Oc2ccc(Cl)cc2)cc1 | 2.42% (inactive) | – |
| FC(F)(F)c1cccc(Cl)c1 | 3.31% (inactive) | – |
| CC(=O)CC(=O)Nc1ccc(S(=O)(=O)O)cc1 | 0.059% (inactive) | – |
| O=C1CCCCCCCCCCCCCCCO1 | 0.766% (inactive) | – |
| O=C(Oc1ccccc1)Oc1ccccc1 | -9.32% (inactive) | – |
| NC[C@H]1O[C@H](O[C@H]2[C@H](O[C@@H]3O[C@H](CO)[C@@H](O)[C@H]3O)C(O)[C@H](N)C[C@@H]2N)[C@H](N)[C@@H](O)[C@@H]1O (stereo not given in full) | 1.18% [at 6.97 µM] (inactive) | – |
| Nc1cc(Cl)c(O)c(Cl)c1 | -15.8% (inactive) | – |
| O=C(O)O | -3.52% [at 6.97 µM] (inactive) | – |
| O[C@@H]([C@H](O)[C@H](O)CBr)[C@H](O)CBr | -1.07% (inactive) | – |
| CCc1ccc(Br)cc1 | -3.4% (inactive) | – |
| Nc1nc(-c2ccccc2)cs1 | 1.59% (inactive) | – |
| O=[N+]([O-])c1cccc(C(F)(F)F)c1 | 2.82% (inactive) | – |
| O=S(=O)(O)c1ccc(Nc2nc(Nc3ccc(/C=C/c4ccc(Nc5nc(Nc6ccc(S(=O)(=O)O)cc6)nc(N(CCO)CCO)n5)cc4S(=O)(=O)O)c(S(=O)(=O)O)c3)nc(N(CCO)CCO)n2)cc1 | 1.29% [at 35.3 µM] (inactive) | – |
| Cc1ccc(C)cc1 | 10.6% (inactive) | – |
| CN(C)Cc1ccccc1O | -10.7% (inactive) | – |

— PubChem BioAssay (Tox21)
